NPC1 promoter act – qHTS Assay for NPC1 Promoter Activators. Potency, µM (top dose mostly 9.22 µM), inactives show top-dose activation, usual class: activators. 2.4% of 320,000 active. Huh7 NPC1 promoter luciferase reporter, 24 h; further: % of control where 0% means no effect; nearly all actives have a fitted effect of over 60% in size
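Huh7 cells stably carrying NPC1 promoter–luciferase, plated in Opti-MEM with 10% FBS for 2 h, were exposed to compound in DMSO for 24 h at 37 °C; luciferase reagent was added for 10 min and luminescence read.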
ELG1 genotox – qHTS screen for small molecules that induce genotoxicity in human embryonic kidney (HEK293T) cells expressing luciferase-tagged ELG1. 1.3% of 330,000 active. HEK293T ELG1-luciferase reporter, luminescence, 16 h. Potency, µM (doses to about 46 µM), inactives show at the top dose activity change, positive = activation, usual class: activators; further: % of control where 0% means no effect; nearly all actives have a fitted effect of over 60% in size
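Quantitative HTS format in 1536-well plates. HEK293T ELG1-luciferase reporter cells receive test compound and are incubated 16 hr at 37 °C, 5% CO2; ONE-Glo added, 30 min room temperature, then luminescence read.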
SMN2 splice up – qHTS Assay for Enhancers of SMN2 Splice Variant Expression | Potency, µM (titrated, usually from 46.1 µM), inactives show at the top dose activity change, positive = activation, actives largely listed as activators | AID 1458, 2008 | HEK293 SMN2-luciferase splicing reporter, luminescence, 30-36 h | 2.8% of 210,000 active; further: % of control where 0% means no effect; nearly all actives have a fitted effect of over 55% in size
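HEK293 cells carry an SMN2 minigene-luciferase reporter in which exon 7 inclusion puts luciferase in frame. Cells were seeded at 2000 cells/well, attached for 10-12 hours, then exposed to compounds for 30-36 hours at 37C before ONE-Glo luminescence.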
FLuc modulator – qHTS profiling assay for firefly luciferase inhibitor/activator using purifed enzyme and Km concentrations of substrates (counterscreen for miR-21 project). Luciferin 4-monooxygenase (Photinus pyralis), P08659. purified FLuc, Km substrates, luminescence inhibition. Potency, µM (doses to about 57.5 µM), for the others: at the top dose activity change, negative = inhibition, most hits filed as inhibitors. 6.9% of 360,000 active. AID 588342, 2011;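 further: plate controls were vehicle for no effect and reference inhibitor for full effect; nearly all actives have a fitted effect of over 55% in size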
Target sequence (P08659 whole entry, looked up): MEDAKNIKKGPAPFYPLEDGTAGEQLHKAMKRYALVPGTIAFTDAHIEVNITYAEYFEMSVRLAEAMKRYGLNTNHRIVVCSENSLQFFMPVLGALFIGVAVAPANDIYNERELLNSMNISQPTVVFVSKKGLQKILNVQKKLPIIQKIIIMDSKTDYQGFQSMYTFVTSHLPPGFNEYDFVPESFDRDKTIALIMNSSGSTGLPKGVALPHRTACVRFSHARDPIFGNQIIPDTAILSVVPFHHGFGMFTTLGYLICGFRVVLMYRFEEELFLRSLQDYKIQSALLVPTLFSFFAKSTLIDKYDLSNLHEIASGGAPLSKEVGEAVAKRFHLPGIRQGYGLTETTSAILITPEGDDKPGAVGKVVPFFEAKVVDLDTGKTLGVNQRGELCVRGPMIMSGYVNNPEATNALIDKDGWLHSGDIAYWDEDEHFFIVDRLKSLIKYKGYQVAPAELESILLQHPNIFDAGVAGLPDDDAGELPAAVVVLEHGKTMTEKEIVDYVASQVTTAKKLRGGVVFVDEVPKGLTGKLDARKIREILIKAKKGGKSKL
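Biochemical qHTS of compounds, final roughly 60 µM downward over six points, against 10 nM purified firefly luciferase using Km concentrations of substrates (10 uM D-luciferin, 10 uM ATP) in Tris acetate pH 7.5 buffer; luminescence output.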
Luc counter – Counterscreen for Luciferase (Kinase-Glo TM) Inhibition; Potency, µM (titrated, usually from 38.3 µM), for the others: top-dose activity change, negative = inhibition, usual class: inhibitors; Luciferin 4-monooxygenase (Photuris pensylvanica), Q27757; 0.28% of 200,000 active; Kinase-Glo luciferase, ATP luminescence, 8 min; further: on the % scale 0 is the no-effect control and ±100 the full control effect; nearly all actives have a fitted effect of over 60% in size
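Compound is pinned into ATP-containing buffer (10 uM ATP, imidazole pH 7.2, 7 mM MgCl2). Kinase-Glo luciferase reagent is then added. Light output is recorded following an 8-min room-temperature incubation.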
Rab9 prom act – qHTS Assay for Rab9 Promoter Activators; Huh7 Rab9 promoter-luciferase reporter, luminescence, 24 h; 2.8% of 320,000 active; Potency, µM (titrated, usually from 9.22 µM), without a hit: at the top dose activation, negative = inhibition, most hits filed as activators; AID 485297, 2010; further: % of control where 0% means no effect; nearly all actives have a fitted effect of over 60% in size
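Using Huh7 cells stably transfected with Rab9 promoter–luciferase, compounds were incubated 24 h at 37 °C, 5% CO2; luciferase luminescence was read 10 min after reagent addition.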
* hit, by the source's call; ? = inconclusive; nt = no result shown. A selection: hits, their analogues and other compounds. The true share with any hit is near 7.5%. The call rests on the fitted dose curve; in most records, active means well fitted curve in the direction sought with a large enough effect; inconclusive means small, poorly fitted or top-dose-only effect, or another doubt; inactive means no such curve, though single readings can be large; an effect the other way counts as inactive or inconclusive. Potency means the concentration at half of the fitted maximal effect.

SMILES	NPC1 promoter act	ELG1 genotox	SMN2 splice up	FLuc modulator	Luc counter	Rab9 prom act
COc1ccc(CCNC(=O)c2ccccc2)cc1	26%	8%	nt	?	nt	27%
CCOc1ccc2ccccc2c1/C=N/NC(=O)c1ccncc1	0%	10%	nt	13µM*	nt	0%
COc1ccc(C(=O)/C=C2\Sc3ccccc3N2C)cc1	0.71µM*	1.6µM*	7.9µM*	1.2µM*	-15%	0.89µM*
COc1ccc(C2C(C(C)=O)=C(O)C(=O)N2c2nccs2)cc1OC (configuration not stated)	1%	1%	4%	3%	4%	2%
COc1ccc(-c2csc(NC(=O)CSc3nc(SC)ns3)n2)cc1	?	?	22µM*	?	-1%	26%
C/C(=N\NC(=O)c1ccc2ccccc2c1)c1cccs1	1.1µM*	2.1µM*	nt	4.3µM*	nt	1µM*
CCN1C(=O)/C(=C/N2CCc3ccccc32)SC1=S	2.8µM*	6.5µM*	10µM*	?	-12%	3.2µM*
COC(=O)Cc1[nH]n(-c2nc3ccccc3s2)c(=O)c1C(C)=Nc1ccc(C)cc1	-34%	-12%	-94%	?	-6%	-44%
COc1ccc(OC)c(CNC(=O)c2nn(C)c3c2CS(=O)(=O)c2ccccc2-3)c1	-1%	-5%	nt	0%	nt	-2%
Cc1cc(C)c2c(=O)cc(C(=O)Nc3sc4c(c3C#N)CCCC4)oc2c1	nt	nt	-4%	?	nt	nt
Cc1ccc(NC(=O)c2oc3ccccc3c2NC(=O)c2ccc(F)c(F)c2)cc1	nt	nt	-4%	-3%	nt	nt
Cc1ccc(COc2ccc3oc(-c4ccccc4)c(C(=O)O)c3c2)cc1	nt	nt	11%	11µM*	nt	nt
O=C(Nc1ccccc1)C(=O)c1cn(CC(=O)N2CCCCC2)c2ccccc12	6%	-1%	8%	13µM*	-1%	0%
COc1ccc2cc(C(=O)/C=C/c3cc(OC)c(O)c(OC)c3)ccc2c1	?	-37%	nt	1.9µM*	nt	-1%
C=CCn1c(SCc2ccc(C#N)cc2)nnc1-c1ccc(C)cc1	-2%	-7%	-5%	4%	4%	9%

From PubChem
